# Test results reported in PubChem BioAssay (NCI).
# This is part of a sample that, as a whole, favours compounds with a hit. Of some 79,000 tested, about 15% had one in any assay. A number with no mark means an inactive call. Active and inactive are the calls of the source. Rule as the data show it: active = growth inhibition above about 70%; inactive = the rest.
# Columns and labels:
# [1] = NCI Yeast Anticancer Drug Screen. Data for the rad50 strain (AID 155);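 also: 0% = growth of vehicle-only cultures of the same strain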; settings: S. cerevisiae rad50 strain growth inhibition; at 50.0 µM; hits give high values
# Outline: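 Growth of the mutant yeast was measured after compound exposure and referenced to vehicle-treated cultures.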
# [2] = NCI Yeast Anticancer Drug Screen. Data for the mec2-1 strain (AID 157); settings: S. cerevisiae mec2-1 strain, at 50.0 µM, hits give high values
# Outline: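 Strain: mec2-1 (DNA repair/cell cycle alteration). Compound exposure, then growth measured; inhibition expressed relative to vehicle.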
# [3] = NCI Yeast Anticancer Drug Screen. Data for the sgs1 mgt1 strain (AID 161);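 also: 0% = growth of cultures given vehicle only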; settings: S. cerevisiae sgs1 mgt1 strain, at 50.0 µM, hits give high values
# Outline: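 Test agents were incubated with a DNA-repair-mutant yeast strain. Growth was then read and compared against vehicle-treated controls.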
# [4] = NCI Yeast Anticancer Drug Screen. Data for the cln2 rad14 strain (AID 165);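 also: 0% = growth equal to vehicle treated cultures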; settings: S. cerevisiae cln2 rad14 strain, at 50.0 µM, hits give high values
# Outline: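 Compounds are applied to the cln2 rad14 yeast strain, and growth is then compared with that of vehicle-treated cultures to give inhibition.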
# [5] = NCI Yeast Anticancer Drug Screen. Data for the bub3 strain (AID 167); settings: S. cerevisiae bub3 mutant strain, at 50.0 µM, hits give high values
# Outline: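 Whole-cell yeast assay. The mutant strain was incubated with compounds, and growth inhibition was determined by comparison with vehicle-treated cells.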
# [6] = NCI Yeast Anticancer Drug Screen. Data for the mlh1 rad18 strain (AID 175); settings: S. cerevisiae mlh1 rad18 strain growth inhibition; at 50.0 µM; hits give high values
# Outline: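 Read-out is yeast growth inhibition, calculated against vehicle-only controls. The compound was applied to a strain engineered with DNA damage repair alterations.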
SMILES,growth inhibition [1],growth inhibition [2],growth inhibition [3],growth inhibition [4],growth inhibition [5],growth inhibition [6]
CC(=O)OCC(=O)O[C@@H]1[C@H]2[C@@H](OC(=O)c3ccccc3)[C@@H](C)C[C@]2(O)[C@H](OC(C)=O)[C@@]2(C)C(OC(C)=O)[C@]1(OC(C)=O)C[C@H]1C(=O)C(C)(C)C[C@@H]12 (stereo not given in full),-39.6%,-33%,-36.5%,-28.9%,-41.5%,-61%
COc1ccc2c(c1)Sc1c(Cl)c3c(c(Cl)c1=N2)Sc1cc(OC)ccc1N=3,19.5%,-4.75%,0.7%,21.7%,-2.2%,13.9%
Nc1ccc2c(c1)C(=O)c1c(F)c(F)c(F)c(F)c1-2,16.6%,-0.9%,-10.7%,-13.2%,4.85%,11.9%
CC(C)(C)C1=Cc2cc3cc(C(C)(C)C)[nH]c(=O)c3cc2S(=O)(=O)N1,-23.2%,-22.6%,-14.4%,3%,5.4%,-20.9%
COc1cc2c(c(OC)c1OC)-c1ccc(S(=O)(=O)Cc3ccccc3)c(=O)cc1C(NC(C)=O)CC2 (stereo not given),34.5%,16.2%,9.8%,-2.3%,1.25%,21.8%
CC(C)(C)C(=O)Cn1nnnc1C(=O)C(C)(C)C,-10.7%,-35.5%,-15.8%,-36.9%,-5.85%,-19.4%
COc1cc(OC)cc(C2OC(N)=C(O)C2=O)c1 (stereo not given),9.65%,4.25%,13%,14.9%,2.35%,19.3%
O=c1[nH]nc(NC2Nc3ccccc3N2)c2ccccc12,17.3%,15.1%,9.15%,-19.2%,6.6%,13.4%
CCOC(=O)C(=O)Nc1c(N(CC)CC)n2ccccc2nc1=O,5.75%,-22.5%,-4.15%,6.2%,2.6%,13.8%
O=S(=O)(Cl)c1cccc2c(S(=O)(=O)Cl)cccc12,7%,2.15%,15.4%,-40.5%,-10.4%,16.2%
Cc1onc(-c2ccccc2)c1NC(=O)OC(C)c1cccnc1 (stereo not given),-6.3%,-22.9%,3.7%,4.9%,18.1%,3.55%
N#Cc1c2c(c(=O)n3c1[nH]c1ccccc13)CCC2,-23.9%,11.4%,-15.6%,-3.25%,-1.6%,-8.2%
Cc1c([N+](=O)[O-])cc2c(c1[N+](=O)[O-])C(C)(C)C(C)CC2(C)C (stereo not given),1.2%,-15.8%,6.45%,-15%,45.7%,-10.9%
CCC(C)OC(=O)CC(c1ccccc1)N1CCCCC1 (stereo not given),7.5%,-10.4%,3%,-26.4%,-0.65%,-4.5%
Cc1ccc(-n2cnc3c(Cl)ncnc32)cc1[N+](=O)[O-],-4.05%,12.3%,15.1%,-45%,1.65%,10.9%
COC(=O)c1nc(=S)[nH]c(C(=O)OC)c1C(=O)c1cccc2ccccc12,8.6%,34.4%,4.35%,-24.3%,-5.5%,13.1%
CCC(O)(Cc1ccccc1)C(C(=O)O)c1ccccc1 (stereo not given),-32%,-31.1%,4.6%,4.9%,-28.1%,-26%
CCOC(=O)C(NC(C)=O)C(O)c1ccccc1 (stereo not given),-8.85%,-16.2%,-2%,-24.6%,-37.4%,-9.95%
CCc1c(C)nc2[nH]ncn2c1=O,10.8%,-2.1%,11.1%,-2.25%,7.25%,6.7%
COc1ccc(C2(C(OC)OC)NC(=O)NC2=O)cc1 (stereo not given),-26.8%,-4.1%,-8.8%,35.4%,-0.7%,-8.85%

SMILES,growth inhibition [1],growth inhibition [2],growth inhibition [3],growth inhibition [4],growth inhibition [5],growth inhibition [6]
O=C1c2ccccc2-c2ccc(I)cc21,5.15%,-1.7%,2.25%,-17.6%,8.45%,26.2%
COc1ccc2nc(-c3ccccc3)cc(N=[N+]=[N-])c2c1,1.9%,-0.85%,-12.7%,-5.35%,-23.1%,-12%
Cc1ccc(C(=O)c2ccccc2Cc2ccc3ccccc3c2)cc1,13.8%,0.8%,6.3%,1.35%,61.2%,-0.25%
CC[O-].CC[O-].O=C1c2ccccc2C(=O)c2c(O)ccc([O-])c21.O=C1c2ccccc2C(=O)c2c(O)ccc([O-])c21.[Ti+4],-20.6%,1.75%,-3.45%,-4.3%,-17.9%,-14.8%
COc1ccc(/C=N/n2cnc3c(sc(=S)n3-c3ccccc3)c2=O)cc1,23%,1.1%,-8.45%,-1.7%,-23.7%,12.8%
O=C(Nc1ccc(Cl)cc1)/C(Cc1cccc[n+]1[O-])=N\Nc1ccc([N+](=O)[O-])cc1[N+](=O)[O-],-19.4%,-17%,-6.2%,-7.15%,-26.6%,-20.2%
COc1ccc(CSCc2cc(OC)c(OC)c(OC)c2)cc1,-13.5%,16.8%,-24.1%,0.3%,51.2%,-2.15%
CCCC(SCC(=O)O)SCC(=O)O,14.4%,-6.05%,-6.85%,-41.8%,-4.75%,-17%
COc1cccc2c1C(=O)c1c(O)c3c(c(O)c1C2=O)CC(O)(C(O)CO)CC3OC1CC(N2CCSCC2)C(O)C(C)O1 (stereo not given),87.7% (active),87.5% (active),88% (active),84% (active),85.8% (active),90.3% (active)
CC(=O)Nc1ccc2c(c1)C(=O)c1ccc(S(C)(=O)=O)cc1-2,14.8%,-1.15%,-0.95%,3.5%,-0.85%,-3.35%
CNC(=O)Nc1ccccc1,27.4%,-0.55%,-12.1%,16.9%,-21.9%,7.6%
O=C(Nc1ccccc1)Sc1nc2ccccc2s1,24.5%,17.8%,45.5%,13.7%,53.9%,27.6%
NCCCCCCCCCCC(=O)O,-7.25%,-7.6%,-10.7%,-11.2%,-5.9%,-2.8%
Cc1ccccc1SCC(N)=O,6.55%,9.1%,-0.85%,-12.1%,5.35%,-0.7%
O=C(O)CC1(c2ccccc2)CCCCC1,-1.1%,7.05%,0.65%,-6.2%,46.8%,2.3%
COC(=O)c1cc(-c2ccc3ccccc3c2)[nH]c(=O)c1C#N,34.4%,35.2%,65.6%,46.9%,23.2%,67.3%
COc1cc(C2SC(N)=Nc3c2c(C)nn3C(=O)c2ccc(Cl)cc2)ccc1O (stereo not given),-36.7%,15.8%,-9.55%,-30.4%,16.8%,-10.2%
CC(C)(C)c1ccc(O)c(CNCCO)c1,21.1%,-6.65%,-3.25%,-28.1%,3.9%,8.05%
CCCCCCCOC(=O)c1ccccc1Cl,7.3%,-10.1%,23.4%,-6.7%,13.9%,2%
COc1nc(N)c2[nH]cnc2n1,0.95%,21.4%,2.05%,21.4%,5.15%,3.4%
